# In PubChem BioAssay (EPA / NIEHS):
# Inconclusive results are not listed. Active and inactive are the calls of the source. How the source made its calls: active means hit-call score of the fitted dose curve at least 0.9, where 1 is the maximum; inconclusive means response in the unintended direction; inactive means score below 0.9.
# Tests used:
# [1] = target: Estrogen receptor beta (Homo sapiens) (UniProt Q92731); assay: ATG_hERb_XSP1: Attagene TRANS-FACTORIAL Multi-Species (XSP1) HepG2 Assay for human Estrogen Receptor (ESR2) (AID 2283788)
# Outline: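 Measured endpoint is transcriptional gain of signal from a GAL4-UAS reporter controlled by chimeric ERβ in HepG2 liver cells. Exposure lasts 24 h alongside 3 nM 6-alpha-fluorotestosterone, with DMSO as negative control.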
# [2] = target: GAL4 Transcription Factor (Internal Marker), GAL4 (gene 855828) (UniProt P04386); assay: ATG_GAL4_XSP1: Attagene TRANS-FACTORIAL Multi-Species (XSP1) HepG2 Assay for GAL4 Transcription Factor (Internal Marker) (AID 2283789)
# Outline: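 HepG2 cells transiently transfected with multiplexed GAL4-UAS reporter units were exposed for 24 h with 3 nM 6-alpha-fluorotestosterone present. Reporter mRNA was quantified by RT-PCR, FAM labelling, HpaI digestion and capillary electrophoresis; background-control readout, gain-of-signal versus DMSO.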
# [3] = ATG_M_06_XSP1: Attagene TRANS-FACTORIAL Multi-Species (XSP1) HepG2 Assay for M06 Transcription Factor (Internal Marker) (AID 2283790)
# Outline: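 Transfected HepG2 multi-reporter system treated 24 h in the presence of 3 nM 6-alpha-fluorotestosterone. The M06 internal marker transcript was quantified by RT-PCR with capillary electrophoresis as a background control, and gain of signal was scored versus DMSO.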
# [4] = ATG_M_19_XSP1: Attagene TRANS-FACTORIAL Multi-Species (XSP1) HepG2 Assay for M19 Transcription Factor (Internal Marker) (AID 2283798)
# Outline: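 HepG2 cells transiently transfected with multiplexed GAL4-UAS reporter units, dosed 24 h with 3 nM 6-alpha-fluorotestosterone present for partial AR stimulation. Reporter mRNA measured by RT-PCR with capillary electrophoresis; gain-of-signal fitted relative to DMSO.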
# [5] = target: Peroxisome proliferator-activated receptor gamma (Homo sapiens) (UniProt P37231); assay: ATG_hPPARg_XSP1: Attagene TRANS-FACTORIAL Multi-Species (XSP1) HepG2 Assay for human Peroxisome Proliferator-activated Receptor gamma (PPARg) (AID 2283800)
# Outline: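 HepG2 cells transiently transfected with GAL4-UAS reporter units carrying chimeric NR-Gal4 proteins; 3 nM 6-alpha-fluorotestosterone present. After 24 h dosing, reporter mRNA quantified by RT-PCR and capillary electrophoresis; gain of signal relative to DMSO.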
# [6] = target: mouse Peroxisome Proliferator-activated Receptor gamma (PPARg), Pparg (gene 19016) (UniProt P37238); assay: ATG_mPPARg_XSP1: Attagene TRANS-FACTORIAL Multi-Species (XSP1) HepG2 Assay for mouse Peroxisome Proliferator-activated Receptor gamma (PPARg) (AID 2283802)
# Outline: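 HepG2 cells transiently transfected with GAL4-UAS reporter units driven by mouse PPARg–GAL4 chimera; 3 nM 6-alpha-fluorotestosterone present. After 24 h dosing, reporter mRNA quantified by RT-PCR, fluorescent labelling and capillary electrophoresis; gain of signal versus DMSO.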
# [7] = target: human Thyroid hormone Receptor alpha (TRa), THRA (gene 7067) (UniProt P10827); assay: ATG_hTRa_XSP1: Attagene TRANS-FACTORIAL Multi-Species (XSP1) HepG2 Assay for human Thyroid hormone Receptor alpha (TRa) (AID 2283805)
# Outline: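 HepG2 cells transiently transfected with GAL4-UAS reporter units expressing chimeric NR-Gal4 proteins, dosed 24 hours with 3 nM 6-alpha-fluorotestosterone present. Reporter mRNA measured by RT-PCR and capillary electrophoresis; gain of signal fitted versus DMSO.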
# [8] = target: zebrafish Thyroid Hormone Receptor alpha (TRa), thraa (gene 30670) (UniProt Q98867); assay: ATG_zfTRa_XSP1: Attagene TRANS-FACTORIAL Multi-Species (XSP1) HepG2 Assay for zebrafish Thyroid Hormone Receptor alpha (TRa) (AID 2283807)
# Outline: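 HepG2 cells transiently transfected with GAL4-UAS reporter units including a zebrafish TRa–Gal4 chimera, dosed 24 h with 3 nM 6-alpha-fluorotestosterone present. Reporter mRNA quantified by RT-PCR and capillary electrophoresis; gain versus DMSO.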
# [9] = target: human Thyroid hormone Receptor beta (TRb), THRB (gene 7068) (UniProt P10828); assay: ATG_hTRb_XSP1: Attagene TRANS-FACTORIAL Multi-Species (XSP1) HepG2 Assay for human Thyroid hormone Receptor beta (TRb) (AID 2283808)
# Outline: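 HepG2 cells transiently transfected with reporter units driving GAL4-UAS reporters for chimeric NR-Gal4 proteins; 24 h chemical exposure with 3 nM 6-alpha-fluorotestosterone present. Reporter mRNA quantified by RT-PCR and capillary electrophoresis, gain of signal versus DMSO.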
# [10] = ATG_XTT_Cytotoxicity_XSP1: Cytotoxicity Assessment in the Attagene TRANS-FACTORIAL Multi-Species (XSP1) HepG2 Assay (AID 2283810)
# Outline: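 XTT viability readout taken at 24 hours post-dosing in HepG2 liver cells co-treated with 3 nM 6-alpha-fluorotestosterone. Signal loss relative to DMSO controls reflects cytotoxicity.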
# [11] = ATG_M_06_XSP2: Attagene TRANS-FACTORIAL Multi-Species (XSP2) HepG2 Assay for M06 Transcription Factor (Internal Marker) (AID 2283811);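 further: hits are increases in signal above the DMSO baseline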
# Outline: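 HepG2, multiplexed reporter transfection; 24 h dosing; AR stimulated with 3 nM 6-alpha-fluorotestosterone + 1.5 nM norgestrel; RNA → RT-PCR → 6-FAM primer extension → HpaI → CE. Positive direction vs DMSO.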
# [12] = test system: turtle Estrogen Receptor (ERa), gene 101933533; assay: ATG_trERa_XSP2: Attagene TRANS-FACTORIAL Multi-Species (XSP2) HepG2 Assay for turtle Estrogen Receptor (ERa) (AID 2283812);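 further: human HepG2 liver cells transiently expressing turtle ERa-Gal4 chimeric receptor; actives raise reporter signal above DMSO so AC50 reflects agonist activity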
# Outline: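 HepG2 cells transiently transfected with GAL4-UAS reporter units expressing turtle ERa-Gal4 chimera. Reporter mRNA measured after 24 h dosing by RT-PCR, fluorescent labelling and capillary electrophoresis; gain of signal fitted versus DMSO.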
# [13] = target: Estrogen receptor beta (Homo sapiens) (UniProt Q92731); assay: ATG_hERb_XSP2: Attagene TRANS-FACTORIAL Multi-Species (XSP2) HepG2 Assay for human Estrogen Receptor (ERb) (AID 2283813);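 further: actives raise reporter mRNA above DMSO so AC50 reflects agonist induction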
# Outline: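 HepG2 cells transiently transfected with GAL4-UAS reporter units and chimeric human ERb-Gal4, 24 h exposure. Reporter mRNA quantified by RT-PCR with FAM labelling, HpaI digestion and capillary electrophoresis; gain of signal versus DMSO.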
# [14] = target: GAL4 Transcription Factor (Internal Marker), GAL4 (gene 855828) (UniProt P04386); assay: ATG_GAL4_XSP2: Attagene TRANS-FACTORIAL Multi-Species (XSP2) HepG2 Assay for GAL4 Transcription Factor (Internal Marker) (AID 2283814);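 further: GAL4 reporter mRNA background control in MRTU transfected cells not a receptor target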
# Outline: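 HepG2 cells transiently transfected with GAL4-UAS reporter units, stimulated with 3 nM 6-alpha-fluorotestosterone plus 1.5 nM norgestrel, dosed 24 h. Reporter mRNA by RT-PCR/capillary electrophoresis; gain-of-signal fit versus DMSO, background control.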
# AR (gene 367) = AR (gene 367) (UniProt P10275); assay: ACEA_AR_antagonist_80hr: ACEA Biosciences xCELLigence Real-Time Cell Analysis on Androgen Receptor Antagonism for Proliferation (AID 2283787);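 further: 22Rv1 human prostate cancer cells with growth followed by electrical impedance; hits lower the impedance growth signal relative to DMSO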
# Outline: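 Growth-kinetic antagonist readout in 22Rv1 cells, taken 80 h after continuous compound exposure. Activity fitted as signal loss relative to DMSO negative control.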
# [15] = test system: turtle Androgen Receptor (AR), gene 101947425; assay: ATG_trAR_XSP1: Attagene TRANS-FACTORIAL Multi-Species (XSP1) HepG2 Assay for turtle Androgen Receptor (AR) (AID 2283786)
# Outline: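 HepG2 cells transiently transfected with a turtle AR–GAL4 chimera and GAL4-UAS reporter, co-treated with 3 nM 6-alpha-fluorotestosterone for partial stimulation. Reporter mRNA is quantified at 24 h by RT-PCR and capillary electrophoresis, gain-of-signal versus DMSO.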
# [16] = test system: turtle Thyroid Hormone Receptor, alpha (TRa), gene 101949057; assay: ATG_trTRa_XSP1: Attagene TRANS-FACTORIAL Multi-Species (XSP1) HepG2 Assay for turtle Thyroid Hormone Receptor, alpha (TRa) (AID 2283806)
# Outline: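 HepG2 cells transiently transfected with GAL4-UAS reporter units and chimeric receptor-Gal4 constructs, with 3 nM 6-alpha-fluorotestosterone present. Reporter mRNA was quantified 24 h after dosing by RT-PCR, 6-FAM labelling and capillary electrophoresis; gain of signal versus DMSO.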
# [17] = target: human Androgen Receptor (AR), AR (gene 367) (UniProt P10275); assay: ATG_hAR_XSP1: Attagene TRANS-FACTORIAL Multi-Species (XSP1) HepG2 Assay for human Androgen Receptor (AR) (AID 2283785)
# Protocol: ATG_XSP1_multi-species_TRANS is a cell-based, multiplexed assay created by modifying the existing Attagene TRANS-FACTORIAL system to include a panel of nuclear receptors from some or all the following species: human (Homo sapiens), mouse (Mus musculus), frog (Xenopus laevis), zebrafish (Danio rerio), chicken (Gallus gallus), and turtle (Chrysemys picta). The ECOTOX-FACTORIAL format uses HepG2, a human liver cell line, with measurements taken at 24 hours after chemical dosing in a 24-well plate. Xsp1 included 3 nM 6-alpha-fluorotestosterone to partially stimulate the androgen receptor.ATG_hAR_XSP1 is one of 29 assay components measured or calculated from the ATG_XSP1_multi-species_TRANS assay. It is designed to make measurements of mRNA induction, a form of inducible reporter, as detected with fluorescence intensity signals by Reverse transcription polymerase chain reaction (RT-PCR) and Capillary electrophoresis technology.The assay endpoint ATG_hAR_XSP1 was analyzed in the positive analysis fitting direction relative to DMSO as the negative control and baseline of activity. […] Furthermore, this assay endpoint can be referred to as a primary readout, because this assay has produced multiple assay endpoints where this one serves a reporter gene function. […]
# [18] = target: frog Thyroid hormone Receptor alpha (TRa), thra-a (gene 397942) (UniProt P15204); assay: ATG_frTRa_XSP1: Attagene TRANS-FACTORIAL Multi-Species (XSP1) HepG2 Assay for frog Thyroid hormone Receptor alpha (TRa) (AID 2283804)
# Outline: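 HepG2 cells transiently transfected with frog TRa-GAL4 chimeric reporter units, dosed 24 hr with 3 nM 6-alpha-fluorotestosterone present; reporter mRNA quantified by RT-PCR, fluorescent labelling and capillary electrophoresis, gain of signal versus DMSO.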
# [19] = ATG_M_32_XSP1: Attagene TRANS-FACTORIAL Multi-Species (XSP1) HepG2 Assay for M32 Transcription Factor (Internal Marker) (AID 2283799)
# Outline: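 HepG2 cells transiently transfected with multi-species TRANS reporter units, dosed 24 h with 3 nM 6-alpha-fluorotestosterone present. Internal-marker reporter mRNA quantified by RT-PCR and capillary electrophoresis; positive-direction fit versus DMSO.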
# human Thyroid hormone Receptor beta (TRb), THRB (gene 7068), sequence (P10828 whole entry, looked up, the tested form may be a part): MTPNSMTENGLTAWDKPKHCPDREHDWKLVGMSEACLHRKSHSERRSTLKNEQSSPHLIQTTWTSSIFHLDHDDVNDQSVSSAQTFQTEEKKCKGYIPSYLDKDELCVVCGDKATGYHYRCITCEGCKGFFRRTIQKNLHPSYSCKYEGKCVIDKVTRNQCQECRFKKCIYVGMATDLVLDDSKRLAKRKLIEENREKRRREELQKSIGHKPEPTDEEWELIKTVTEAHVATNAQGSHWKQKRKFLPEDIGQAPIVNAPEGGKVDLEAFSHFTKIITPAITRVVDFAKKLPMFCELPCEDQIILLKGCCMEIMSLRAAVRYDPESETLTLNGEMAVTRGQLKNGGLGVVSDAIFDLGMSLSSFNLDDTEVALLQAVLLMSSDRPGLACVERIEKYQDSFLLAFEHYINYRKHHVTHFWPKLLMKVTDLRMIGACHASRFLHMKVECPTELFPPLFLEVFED
# Estrogen receptor beta (Homo sapiens), sequence (Q92731 whole entry, looked up, the tested form may be a part): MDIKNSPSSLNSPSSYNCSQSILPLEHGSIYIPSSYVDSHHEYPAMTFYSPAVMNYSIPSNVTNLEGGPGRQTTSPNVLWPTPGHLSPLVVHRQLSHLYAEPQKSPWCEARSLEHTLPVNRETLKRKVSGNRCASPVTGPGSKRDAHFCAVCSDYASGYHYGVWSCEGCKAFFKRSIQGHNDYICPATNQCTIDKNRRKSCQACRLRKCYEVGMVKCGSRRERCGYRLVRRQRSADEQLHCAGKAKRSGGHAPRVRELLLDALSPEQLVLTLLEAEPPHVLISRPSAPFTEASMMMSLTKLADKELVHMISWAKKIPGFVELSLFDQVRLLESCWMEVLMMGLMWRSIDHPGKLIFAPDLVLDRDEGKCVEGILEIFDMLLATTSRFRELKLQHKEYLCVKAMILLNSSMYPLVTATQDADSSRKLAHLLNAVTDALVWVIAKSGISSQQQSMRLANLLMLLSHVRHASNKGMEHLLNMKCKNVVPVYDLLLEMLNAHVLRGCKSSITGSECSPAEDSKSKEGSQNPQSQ
# Peroxisome proliferator-activated receptor gamma (Homo sapiens), sequence (P37231 whole entry, looked up, the tested form may be a part): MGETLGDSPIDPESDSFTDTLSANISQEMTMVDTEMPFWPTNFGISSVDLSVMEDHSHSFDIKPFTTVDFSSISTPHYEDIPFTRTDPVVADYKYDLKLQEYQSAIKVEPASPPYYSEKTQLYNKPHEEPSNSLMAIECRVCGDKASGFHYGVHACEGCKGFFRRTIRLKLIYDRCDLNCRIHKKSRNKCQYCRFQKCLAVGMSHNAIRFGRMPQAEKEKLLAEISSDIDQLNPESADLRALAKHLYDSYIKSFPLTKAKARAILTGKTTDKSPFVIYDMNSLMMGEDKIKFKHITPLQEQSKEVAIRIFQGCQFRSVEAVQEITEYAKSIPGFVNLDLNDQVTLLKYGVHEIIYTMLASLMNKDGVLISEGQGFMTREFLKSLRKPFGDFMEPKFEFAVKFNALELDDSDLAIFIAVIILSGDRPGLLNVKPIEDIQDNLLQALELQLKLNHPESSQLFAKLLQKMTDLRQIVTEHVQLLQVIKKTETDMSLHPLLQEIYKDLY
# human Thyroid hormone Receptor alpha (TRa), THRA (gene 7067), sequence (P10827 whole entry, looked up, the tested form may be a part): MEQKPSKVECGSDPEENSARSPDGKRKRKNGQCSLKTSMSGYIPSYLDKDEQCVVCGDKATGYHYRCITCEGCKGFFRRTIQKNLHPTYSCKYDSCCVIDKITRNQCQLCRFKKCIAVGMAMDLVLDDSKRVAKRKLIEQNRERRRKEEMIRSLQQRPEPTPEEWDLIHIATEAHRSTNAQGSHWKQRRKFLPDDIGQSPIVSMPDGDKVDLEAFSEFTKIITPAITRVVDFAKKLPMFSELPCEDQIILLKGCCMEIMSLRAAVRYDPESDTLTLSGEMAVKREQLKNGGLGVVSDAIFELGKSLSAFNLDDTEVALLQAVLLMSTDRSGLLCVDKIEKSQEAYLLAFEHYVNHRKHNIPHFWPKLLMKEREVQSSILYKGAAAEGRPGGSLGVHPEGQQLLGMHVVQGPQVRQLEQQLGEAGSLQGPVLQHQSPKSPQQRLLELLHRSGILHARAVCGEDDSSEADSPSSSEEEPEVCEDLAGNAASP
# mouse Peroxisome Proliferator-activated Receptor gamma (PPARg), Pparg (gene 19016), sequence (P37238 whole entry, looked up, the tested form may be a part): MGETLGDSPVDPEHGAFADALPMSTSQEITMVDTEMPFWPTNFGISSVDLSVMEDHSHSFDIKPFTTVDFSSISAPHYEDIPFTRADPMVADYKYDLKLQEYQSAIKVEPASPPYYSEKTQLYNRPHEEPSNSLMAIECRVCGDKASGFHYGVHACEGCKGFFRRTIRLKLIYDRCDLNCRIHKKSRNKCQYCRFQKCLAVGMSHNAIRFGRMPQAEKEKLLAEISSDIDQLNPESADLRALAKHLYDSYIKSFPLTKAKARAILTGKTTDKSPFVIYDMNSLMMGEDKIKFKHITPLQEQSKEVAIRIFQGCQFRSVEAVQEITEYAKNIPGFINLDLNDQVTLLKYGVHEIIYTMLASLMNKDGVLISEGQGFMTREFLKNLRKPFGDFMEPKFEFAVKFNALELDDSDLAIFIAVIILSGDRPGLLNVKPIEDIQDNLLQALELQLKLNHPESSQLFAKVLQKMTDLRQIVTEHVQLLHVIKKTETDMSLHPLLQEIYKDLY
# frog Thyroid hormone Receptor alpha (TRa), thra-a (gene 397942), sequence (P15204 whole entry, looked up, the tested form may be a part): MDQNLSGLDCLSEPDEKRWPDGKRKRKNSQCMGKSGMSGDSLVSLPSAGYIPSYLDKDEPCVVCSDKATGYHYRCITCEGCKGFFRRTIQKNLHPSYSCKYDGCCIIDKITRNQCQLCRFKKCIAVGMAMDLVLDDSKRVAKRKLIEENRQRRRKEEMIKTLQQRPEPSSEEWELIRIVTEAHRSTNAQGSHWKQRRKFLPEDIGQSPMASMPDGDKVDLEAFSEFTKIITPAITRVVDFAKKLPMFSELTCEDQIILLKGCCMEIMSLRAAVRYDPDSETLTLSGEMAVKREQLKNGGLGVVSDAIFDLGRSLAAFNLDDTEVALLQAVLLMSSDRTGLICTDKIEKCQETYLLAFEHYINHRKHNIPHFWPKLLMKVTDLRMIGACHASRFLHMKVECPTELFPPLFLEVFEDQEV
# GAL4 Transcription Factor (Internal Marker), GAL4 (gene 855828), sequence (P04386 whole entry, looked up, the tested form may be a part): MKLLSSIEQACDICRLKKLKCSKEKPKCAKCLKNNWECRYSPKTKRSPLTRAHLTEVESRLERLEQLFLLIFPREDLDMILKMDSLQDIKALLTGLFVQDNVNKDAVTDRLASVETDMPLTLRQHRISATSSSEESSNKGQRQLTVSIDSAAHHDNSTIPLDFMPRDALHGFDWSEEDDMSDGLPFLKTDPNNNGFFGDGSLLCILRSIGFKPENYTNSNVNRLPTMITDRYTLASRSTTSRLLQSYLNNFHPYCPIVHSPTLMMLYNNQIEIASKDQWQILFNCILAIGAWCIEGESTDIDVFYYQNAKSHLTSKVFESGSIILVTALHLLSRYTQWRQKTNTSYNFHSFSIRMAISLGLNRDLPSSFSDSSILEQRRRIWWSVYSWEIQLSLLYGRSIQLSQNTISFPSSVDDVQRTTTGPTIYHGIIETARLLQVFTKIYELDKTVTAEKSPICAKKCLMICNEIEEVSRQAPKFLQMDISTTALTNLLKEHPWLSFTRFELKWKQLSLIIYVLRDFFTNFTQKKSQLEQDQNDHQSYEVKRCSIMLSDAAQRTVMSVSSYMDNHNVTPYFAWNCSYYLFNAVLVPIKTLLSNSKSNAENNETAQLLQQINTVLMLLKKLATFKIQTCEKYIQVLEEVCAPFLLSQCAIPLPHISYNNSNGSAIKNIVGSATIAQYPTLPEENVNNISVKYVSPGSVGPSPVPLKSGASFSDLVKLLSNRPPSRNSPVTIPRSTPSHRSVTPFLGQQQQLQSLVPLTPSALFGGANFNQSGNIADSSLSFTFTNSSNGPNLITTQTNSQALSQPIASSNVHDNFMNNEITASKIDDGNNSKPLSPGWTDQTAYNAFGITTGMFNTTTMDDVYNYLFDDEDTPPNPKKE
# zebrafish Thyroid Hormone Receptor alpha (TRa), thraa (gene 30670), sequence (Q98867 whole entry, looked up, the tested form may be a part): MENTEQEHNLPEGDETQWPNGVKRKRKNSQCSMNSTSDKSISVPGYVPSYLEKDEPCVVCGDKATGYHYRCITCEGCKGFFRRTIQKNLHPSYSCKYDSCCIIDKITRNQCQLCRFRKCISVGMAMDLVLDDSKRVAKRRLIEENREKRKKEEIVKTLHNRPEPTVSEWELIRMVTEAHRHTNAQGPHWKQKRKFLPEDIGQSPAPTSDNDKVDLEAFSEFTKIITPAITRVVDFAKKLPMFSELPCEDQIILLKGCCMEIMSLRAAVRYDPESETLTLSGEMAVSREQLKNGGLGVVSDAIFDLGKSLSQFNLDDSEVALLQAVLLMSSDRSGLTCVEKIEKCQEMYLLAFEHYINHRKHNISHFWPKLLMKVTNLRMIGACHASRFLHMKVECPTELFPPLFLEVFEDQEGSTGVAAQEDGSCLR
smiles,measurement,setting,value
COc1ccc(C(c2ccc(OC)cc2)C(Cl)(Cl)Cl)cc1,outcome,[1],inactive
same,outcome,[2],inactive
same,outcome,[3],inactive
same,outcome,[4],inactive
same,outcome,[5],inactive
same,outcome,[6],inactive
same,outcome,[7],inactive
same,outcome,[8],inactive
same,outcome,[9],inactive
same,outcome,[10],inactive
same,outcome,[11],inactive
same,AC50,[12],8.99 µM (active)
same,outcome,[13],inactive
same,outcome,[14],inactive
Cc1ccc(-c2c(Cl)nc(C#N)n2S(=O)(=O)N(C)C)cc1,AC50,AR (gene 367),14.1 µM (active)
C#CCOS(=O)OC1CCCCC1Oc1ccc(C(C)(C)C)cc1 (centres undefined),AC50,[15],1.6 µM (active)
same,AC50,[1],24.2 µM (active)
same,outcome,[3],inactive
same,AC50,[5],26.1 µM (active)
same,AC50,[6],7.65 µM (active)
same,outcome,[7],inactive
same,outcome,[16],inactive
same,outcome,[9],inactive
same,outcome,[11],inactive
same,outcome,[12],inactive
same,outcome,[14],inactive
COP(=S)(OC)Oc1nc(Cl)c(Cl)cc1Cl,AC50,[15],25.3 µM (active)
same,AC50,[1],27.1 µM (active)
same,outcome,[3],inactive
same,outcome,[4],inactive
same,AC50,[5],2.29 µM (active)
same,AC50,[6],3.73 µM (active)
same,outcome,[16],inactive
same,outcome,[11],inactive
same,AC50,[12],55.8 µM (active)
same,outcome,[13],inactive
CO/C=C(/C(=O)OC)c1ccccc1Oc1cc(Oc2ccccc2C#N)ncn1,outcome,[17],inactive
same,AC50,AR (gene 367),61.2 µM (active)
same,outcome,[1],inactive
same,outcome,[2],inactive
same,outcome,[3],inactive
same,outcome,[6],inactive
same,outcome,[18],inactive
same,outcome,[7],inactive
same,outcome,[16],inactive
same,outcome,[8],inactive
same,outcome,[9],inactive
same,outcome,[11],inactive
same,outcome,[12],inactive
CCCCC(CC)COC(=O)c1ccccc1C(=O)OCC(CC)CCCC (centres undefined),outcome,[3],inactive
same,outcome,[4],inactive
same,outcome,[19],inactive
same,AC50,[5],8.96 µM (active)
same,outcome,[6],inactive
same,outcome,[18],inactive
same,AC50,[7],46.3 µM (active)
same,AC50,[16],47.8 µM (active)
same,outcome,[8],inactive
same,AC50,[9],100 µM (active)
same,outcome,[10],inactive
same,outcome,[11],inactive
Cc1cc(Cl)ccc1OCC(=O)O,outcome,AR (gene 367),inactive
C=CC1(C)OC(=O)N(c2cc(Cl)cc(Cl)c2)C1=O (centres undefined),outcome,[1],inactive
same,outcome,[2],inactive
same,outcome,[3],inactive
same,outcome,[4],inactive
same,outcome,[18],inactive
same,outcome,[7],inactive
same,AC50,[16],134 µM (active)
same,outcome,[8],inactive
same,AC50,[9],67.6 µM (active)
same,outcome,[11],inactive
same,outcome,[12],inactive
same,outcome,[13],inactive
CCCCNC(=O)n1c(NC(=O)OC)nc2ccccc21,AC50,AR (gene 367),71.7 µM (active)
CCCCNC(=O)OCC#CI,outcome,[3],inactive
same,AC50,[5],11.1 µM (active)
same,AC50,[6],11.1 µM (active)
same,outcome,[18],inactive
same,outcome,[7],inactive
same,outcome,[16],inactive
same,outcome,[9],inactive
same,AC50,[10],23.2 µM (active)
same,outcome,[11],inactive
same,outcome,[13],inactive
CC(C)Oc1cc(-n2nc(C(C)(C)C)oc2=O)c(Cl)cc1Cl,outcome,[15],inactive
same,AC50,[1],100 µM (active)
same,outcome,[2],inactive
same,outcome,[3],inactive
same,AC50,[5],12.7 µM (active)
same,AC50,[6],14 µM (active)
same,AC50,[18],61.6 µM (active)
same,outcome,[16],inactive
same,outcome,[8],inactive
same,outcome,[10],inactive
same,outcome,[11],inactive
same,AC50,[12],100 µM (active)
same,AC50,[13],29.3 µM (active)
same,outcome,[14],inactive
